About 79,000 compounds went through this panel and 15% of them were active in at least one assay; those are over-represented in the sample as a whole. Unmarked numbers belong to inactive results. Calls of active or inactive are those of the source. Rule as the data show it: active = growth inhibition above about 70%; inactive = the rest.
Tests used:
[1] = NCI Yeast Anticancer Drug Screen. Data for the rad50 strain (AID 155);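 also: 0% = growth of vehicle-only cultures of the same strain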; conditions: S. cerevisiae rad50 strain growth inhibition; at 50.0 µM; stronger effect = higher value
Method in brief: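 Genetically altered yeast (DNA repair pathway); compound treatment; growth inhibition vs vehicle ctrl.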

[2] = NCI Yeast Anticancer Drug Screen. Data for the mec2-1 strain (AID 157); conditions: S. cerevisiae mec2-1 strain, at 50.0 µM, stronger effect = higher value
Method in brief: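 Readout is yeast growth inhibition, normalised to vehicle-treated controls, in the mec2-1 strain exposed to compound.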

[3] = NCI Yeast Anticancer Drug Screen. Data for the sgs1 mgt1 strain (AID 161);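 also: 0% = growth of cultures given vehicle only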; conditions: S. cerevisiae sgs1 mgt1 strain, at 50.0 µM, stronger effect = higher value
Method in brief: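 This yeast growth screen uses a strain with defined DNA-repair lesions; compound-treated growth is compared with vehicle-treated growth.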

[4] = NCI Yeast Anticancer Drug Screen. Data for the cln2 rad14 strain (AID 165);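 also: 0% = growth equal to vehicle treated cultures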; conditions: S. cerevisiae cln2 rad14 strain, at 50.0 µM, stronger effect = higher value
Method in brief: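 Relative to vehicle controls, growth inhibition of compound-treated cln2 rad14 yeast was recorded.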

[5] = NCI Yeast Anticancer Drug Screen. Data for the bub3 strain (AID 167); conditions: S. cerevisiae bub3 mutant strain, at 50.0 µM, stronger effect = higher value
Method in brief: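 Yeast carrying a defined mutation is treated with each compound, and growth is compared with that of vehicle-exposed cells to give inhibition.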

[6] = NCI Yeast Anticancer Drug Screen. Data for the mlh1 rad18 strain (AID 175); conditions: S. cerevisiae mlh1 rad18 strain growth inhibition; at 50.0 µM; stronger effect = higher value
Method in brief: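 Test agents were incubated with a yeast strain of defined genotype (DNA damage repair defect). Inhibition of growth was derived by comparison with vehicle-exposed cultures.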

| SMILES | growth inhibition [1] [%] | growth inhibition [2] | growth inhibition [3] | growth inhibition [4] | growth inhibition [5] [%] | growth inhibition [6] [%] |
| --- | --- | --- | --- | --- | --- | --- |
| c1ccc2oc(N3CCN(c4nc5ccccc5o4)CC3)nc2c1 | 4.45 | -0.2% | -9.1% | 5.85% | 12 | -12.2 |
| NCCCC(N)C(=O)O (stereo not drawn) | -16.9 | -17.4% | -33.5% | -12.7% | -42.6 | -19.7 |
| CCCCCCCCCCCCCCCc1c(NC(C)(CC(C)(C)O)[P+](=O)O)c(=O)n(C)n1C (stereo not drawn) | -52.2 | -31.1% | -30.9% | -25.2% | -33.8 | -33.4 |
| CC(=O)NNC(=S)/N=C/C(C(=O)Nc1ccc([N+](=O)[O-])cc1)=C(\C)O | -19.8 | 4.4% | -21.9% | 15.8% | 6.5 | -4 |
| CCOc1ccc(N=Nc2c(C)nn(C(N)=S)c2OCC)cc1 | -54.6 | -21.6% | 11.6% | -38.5% | -5.25 | -7.35 |
| Cc1ccccc1-n1c(=O)sc2c(=O)n(-c3ccccc3)c(=S)[nH]c21 | -11.2 | -23.4% | 6.9% | 6.2% | 0.6 | -18.9 |
| NS(=O)(=O)c1ccc(NC2=CC(=O)C(=O)c3ccccc32)cc1 | -6.4 | -5.6% | -21.4% | 2.4% | -7.55 | -11.6 |
| C(=C\c1nc2ccccc2nc1/C=C/c1ccccc1)/c1ccccc1 | -25.9 | -9.4% | -13.8% | -12.3% | 2.7 | 9.45 |
| Cn1nc(-c2ccccc2)c(-c2ccccc2)c(C#N)c1=O | 0.05 | -3.55% | 0.4% | -22.6% | -1.8 | 0.8 |
| Clc1ccc(N=Cc2ccccc2)cn1 | -13.6 | 22.1% | 37% | -14.4% | 6.55 | 47.4 |
| CN(C)c1nc(O)cc(=O)[nH]1 | 5.05 | -0.35% | -6.6% | -34.8% | 8.3 | 25.3 |
| Cc1ccc(S(=O)(=O)Nc2ccc(C(=O)NC(CCC(=O)O)C(=O)O)cc2)cc1 (stereo not drawn) | 3.3 | 2.95% | -8.05% | -2.45% | -1.5 | 13.7 |
| COc1ccc(C(=O)C(C(=O)CCC(=O)Nc2ccc(Cl)c(Cl)c2)c2ccc(OC)cc2)cc1 (stereo not drawn) | -9.65 | 1.7% | -11.3% | -8.6% | 18.6 | -17.9 |
| O=C(Nc1cccc2ccccc12)c1ccccc1 | 18.4 | -38.2% | -0.25% | -37.2% | -9.45 | 19.4 |
| N#Cc1c(-c2ccccc2)ssc1=S | 31.4 | 25.1% | 50.4% | -20.8% | 11.8 | 12.6 |
| COc1ccc(NC(=O)CC(=O)NN)cc1 | -5.4 | -0.05% | 3.4% | -1.5% | -9.55 | 9.2 |
| Cc1cc(C(c2ccc(Nc3ccccc3)cc2)c2ccc(Nc3ccccc3)cc2)ccc1Nc1ccccc1 | 2.35 | -4.65% | 7.5% | -7.05% | 5.5 | -19.1 |
| C[C@@H]1CC[C@@]2(C)C(C(=O)O)=CCCC2[C@@]1(C)CC(=O)c1ccoc1 (stereo partly drawn) | -11.9 | -8.55% | -36.1% | -17.1% | -42.5 | -35.2 |
| CS(=O)(=O)OC1C(OCc2ccccc2)OC(CO)C(O)C1O (stereo not drawn) | -6.1 | 2.15% | -10.1% | -55.6% | -1.6 | 0.55 |

| SMILES | growth inhibition [1] [%] | growth inhibition [2] | growth inhibition [3] | growth inhibition [4] | growth inhibition [5] [%] | growth inhibition [6] [%] |
| --- | --- | --- | --- | --- | --- | --- |
| Brc1ccncc1 | -10.7 | -47.5% | -1.55% | 3.35% | -21.9 | -13.6 |
| CC(C)CC1NC(=O)OC1=O (stereo not drawn) | 6.7 | 0.9% | -9.7% | -17.6% | 1.25 | 0.35 |
| Cc1ccc(S(=O)(=O)C2c3nc4ccccc4cc3-c3nc4ccccc4nc32)cc1 (stereo not drawn) | -10.8 | -13.2% | -17.8% | -81.8% | 7.95 | -14.9 |
| O=C(NC1CCCCC1)OC/C=C\c1ccccc1 | 7.2 | -12.7% | -7.8% | -6.95% | 12.3 | 3.8 |
| CC(=O)OCC1OC(Cl)C(NS(=O)(=O)Cc2ccccc2)C(OC(C)=O)C1OC(C)=O (stereo not drawn) | 7.6 | 15.7% | 15.7% | 24.6% | 5.35 | 22.4 |
| Cc1c(C(=O)O)[nH]c(=O)[nH]c1=O | 9.1 | -20.4% | 2.2% | 11.5% | -0.35 | -12.1 |
| c1ccc(-n2cccc2)cc1 | 7.4 | 7.05% | 9.25% | -30% | -3.7 | -11.6 |
| CCCCCCCC(=O)N(CCCCC)CCCCC | 66.5 | 77.2% (active) | 77.2% (active) | 74% (active) | 66.5 | 66.5 |
| CC1(C)COC(c2ccccc2Cl)OC1 | 20.1 | 9% | -0.45% | -24.6% | 0.7 | 18.6 |
| COc1ccc2c(c1)c1cc(OC)ccc1n2CCCCOc1ccc(-c2c3ccccc3c(-c3ccc(OCCCCn4c5ccc(OC)cc5c5cc(OC)ccc54)cc3)c3ccccc23)cc1 | 29.1 | 1.85% | -1.1% | 23.9% | 7.9 | 29.6 |
| COCCCNC(=O)c1nc2ccccc2c(=O)n1NC(=O)Cc1ccccc1 | -14.1 | -19.8% | 7% | 4.35% | 0.3 | -7.75 |
| CCCCC(C(C)=O)C(=O)CC (stereo not drawn) | 26.4 | -25% | 8.8% | -23.2% | -20.5 | 13.1 |
| O=[N+]([O-])c1ccc(N/N=C(/c2ccccc2)C2CCCC2)c([N+](=O)[O-])c1 | 11.4 | 18.6% | 12.8% | 7.9% | 11.9 | 12.9 |
| CC(=O)OC[C@H]1O[C@@H](O[C@H]2[C@H](OC(C)=O)C=CO[C@@H]2COC(C)=O)C(OC(C)=O)[C@H]2OC(C)(C)O[C@H]21 (stereo partly drawn) | -9 | -14.8% | -18.9% | 3.5% | 7.05 | 4.95 |
| CC1(C)CC(C)(C)c2c1oc(=O)c1c3c(oc(=O)c21)C(C)(C)CC3(C)C | 15.7 | -9.1% | 12.8% | 35.5% | 26.2 | -9.85 |
| COc1ccc(N=Nc2c(-c3ccccc3)nn(C(=O)CC(=O)Nc3ccc(OC)cc3)c2-c2ccccc2)cc1 | -17 | -1.7% | -0.8% | -25.4% | 11.7 | -3.35 |
| COC(=O)c1nc(N)nc(C(=O)OC)c1C(=O)c1ccccn1 | -12.1 | -19.2% | 1.65% | -20.2% | -11.3 | -1.75 |
| CCOC(=O)CNC(=O)C(Cc1ccccc1)NC(=O)CNC(=O)OCc1ccccc1 (stereo not drawn) | 22.4 | 8.6% | 15.5% | 20.4% | 0.75 | 20.8 |
| CC(C)N(C)c1ncnc2c1cnn2C | -1.55 | -2.85% | -3.95% | -14.8% | 1.75 | -14 |
